The results in this text go back to PubChem BioAssay.

Where “and” joins values, the source holds several entries; their conditions need not be identical. Equal entries are not always repeated. For some assays here: Entries with a potency or affinity are not part of this list.

Test [1] can be described thus: blockers of polyQ-driven CASP3 activation – cell-based (AID 1583). To be noted: polyglutamine-induced caspase-3 activation, cell assay; stronger effect = higher value;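 tested at 10 µM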.
The nature of test [2]: yeast 75Q aggregation reduction – 75Q-TubU reporter (AID 1593). To be noted: Yeast 75Q polyglutamine aggregation reporter.
A short description of test [3]: restoration of touch response, mutant HTT neurons – whole organism, C. elegans mechanosensory neurons, N-terminal huntingtin (AID 1599). To be noted: C. elegans polyQ-huntingtin mechanosensory neurons, stronger effect = higher value.
A short description of test [4]: blockers of cytochrome c efflux from mitochondria – biochemical, purified mitochondria (AID 1603).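 Note: mouse liver mitochondria challenged with calcium chloride; signal normalized to the plate average as 100%.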 To be noted: stronger effect = lower value.
A short description of test [5]: polyglutamine aggregate formation blockers (AID 1604). To be noted: polyglutamine-induced protein aggregation inhibition assay; stronger effect = higher value; tested at 2.5 µM.

For the compound `N=C(N)N`, the inhibition (in general, the relative decrease from the control value, in per cent) in test [1] is 11.9%. The compound further displayed a score in test [2] of 0.82. In test [3], this compound yielded a rescue above control of -2.24. Moreover, the cytochrome c release ratio in test [4] was 0.89. In test [5], the inhibition of aggregation was 73.1%.
Turning to `C[N+]1(CCCCC[N+]2(C)CCCC2)CCCC1`, the inhibition in test [1] is -38.1%. In test [2], this compound gave a score of 1.14. The compound also registered a rescue above control in test [3] of 1.54. The cytochrome c release ratio in test [4] was determined as 0.89. In addition, in test [5], the inhibition of aggregation came out at 49%.
The matching figures for `O=C(O)c1cccnc1Nc1cccc(C(F)(F)F)c1`: 18.6%, -0.01, 7.18, 0.87 and -18.2%.
On to `CO[C@@H]1[C@@H](OC(N)=O)[C@@H](O)[C@H](Oc2ccc3c(O)c(NC(=O)c4ccc(O)c(CC=C(C)C)c4)c(=O)oc3c2C)OC1(C)C`, for which, in test [1], the inhibition is -0.61%. This compound also showed a score in test [2] of 1.59. This compound yielded a rescue above control in test [3] of -8.05. For the same compound, in test [4], the cytochrome c release ratio was 0.96. Also, the inhibition of aggregation in test [5] is -73.2%.
In the same order, the values of `CN(C)CCC(c1ccccc1)c1ccccn1` (stereo not given) are 12.1%, 1.44, -9.39, 1 and -15.2%.
In the same order, the values of `COc1cc(NS(=O)(=O)c2ccc(N)cc2)ncn1` are -4.01%, 1.09, 33.1, 0.96 and 88.9%.
Regarding `CN(C)C(=O)Oc1cccc([N+](C)(C)C)c1`, the inhibition in test [1] is 15.7% and 16.9%. The score in test [2] was 1.16 and 1.39. For the same compound, the rescue above control in test [3] is 10.4 and -12.8. Besides, in test [4], the cytochrome c release ratio was 0.9 and 1.01. For the same compound, the inhibition of aggregation in test [5] was 74.6% and 38%.
For the compound `CCCCCCCCCCCCCCCCCCOCC(O)CO` (stereo not given), the inhibition in test [1] is -51.6%. Besides, the score in test [2] was determined as 1.03. The compound also came in with a rescue above control in test [3] of 2.94. In addition, the cytochrome c release ratio in test [4] is 1. Moreover, the inhibition of aggregation in test [5] worked out at 34.7%.
Turning to `CC(=O)N[C@@H](CS)C(=O)O`, in test [1], the inhibition was -21.7%. In test [2], this compound had a score of 1.46. This compound also came in with a rescue above control in test [3] of -1.36. Moreover, in test [4], the cytochrome c release ratio was 1.05. Further, the inhibition of aggregation in test [5] came out at 79.6%.
As for `COc1ccc(CN(CCN(C)C)c2ncccn2)cc1`, in test [1], the inhibition worked out at 10.6%. Moreover, the score in test [2] was determined as 1.36. The compound further came in with a rescue above control in test [3] of 1.69. The cytochrome c release ratio in test [4] was determined as 1.27. Besides, in test [5], the inhibition of aggregation was determined as 22.2%.
`Nc1ccc(S(=O)(=O)Nc2cnc3ccccc3n2)cc1`: the inhibition in test [1] was 26.1%. The same compound showed a score in test [2] of 1.42. This compound yielded a rescue above control in test [3] of 9.63. For the same compound, in test [4], the cytochrome c release ratio worked out at 1.1. Moreover, the inhibition of aggregation in test [5] came out at 22.7%.
`CCCCCC(C)N` (stereo not given): the inhibition in test [1] is -8.68%. The compound also yielded a score in test [2] of 1.2. Further, in test [3], the rescue above control is 1.21. Moreover, in test [4], the cytochrome c release ratio came out at 1.02. Besides, in test [5], the inhibition of aggregation is -9.09%.
The matching figures for `CC(C)(C)CC(C)(C)c1ccc(O)c(Cc2ccc(Cl)cc2Cl)c1`: 42%, -0.61, -2.34, 0.8 and 71.9%.
